Assay [1] in a line: hESC survival regulators, cell-based (AID 493140).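 Note: cells exposed to compounds for four days before counting.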 To be noted: human embryonic stem cell survival screen; stronger effect = higher value.
Assay [2] is described as follows: sensitizers of A549 cells to miR-34 induction, primary screen, imaging, A549 dox-inducible miR-34, nuclei and caspase counts (AID 1347080;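 active = compounds whose cell count with miR-34 switched on is under 0.7 times the count with it off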). To be noted: A549 miR-34 inducible, Hoechst nuclei count, 48 h.
Assay [3] in a line: inhibitors of Cryptococcus chitosan production, flow cytometry, Cibacron Brilliant Red staining (AID 1347148).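 Note: compound exposure lasted three days at 37 degrees C.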 The settings on record: Cryptococcus neoformans chitosan, stronger effect = lower value; at 10 µM unless noted. In general terms: In flow cytometry, cells or beads pass a laser one at a time.
Assay [4] is described as follows: circadian clock period modulators, cell-based, LOPAC library, luminescence reporter (AID 2774).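 Note: values are relative to mean of DMSO wells on each plate.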 The settings on record: circadian reporter cells, at 7 µM, actives lie on both sides.
The subject of assay [5] is Hepatitis C virus NS3 helicase. The assay is described as follows: HCV NS3 helicase inhibitors, primary screen, biochemical, fluorescence polarization, LOPAC1280 library (AID 687035; in the data active = inhibition above about 37%). To be noted: Purified HCV NS3 helicase, Cy5-dT15 ssDNA binding fluorescence polarization; stronger effect = higher value; concentration not given here. Background: In fluorescence polarisation assays a small probe gives low polarisation when free and higher when bound to something large.

A short description of assay [6]: Cy5 fluorescence quenching or enhancement artefacts, artefact control for HCV NS3 helicase inhibitor project, biochemical, LOPAC1280 (AID 687037). To be noted: Cy5-DNA-NS3h complex fluorescence interference counterscreen.
Assay [7] in a line: phospholipid biosynthesis inhibitors in animal cells, primary screen, cell-based, LOPAC library, screen 4 (AID 1347384). The settings on record: phospholipid biosynthesis inhibition screen, at 10 µM.
Assay [8] is described as follows: viability rescue of complex I mutant cybrids, primary screen, cell-based, galactose medium, ATP luminescence (AID 1645843;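 active = z-score of at least 1.8 in each of two replicates, scored against plate mean and spread of sample wells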;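 note: positive z means more ATP and so rescue of galactose-driven cybrid death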). To be noted: complex I mutant cybrid cells, 72 h, stronger effect = higher value.
The nature of assay [9]: liver-stage malaria parasite growth inhibition, primary screen, cell-based, HepG2, luciferase luminescence, HepG2 viability (AID 624349; in the data active = parasite load remaining mostly below about 12%, no sharp cut-off; inactive = mostly above about 10%;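 note: 100% = mean of DMSO negative control wells on the same plate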). To be noted: P. berghei liver stage in HepG2, luciferase luminescence, concentration not given here; parasite load remaining: stronger effect = lower value; viability: measured here: HepG2 viability without parasites.
Assay [10] in a line: survival rescue of mitochondrial mutant cells in low glucose, primary screen, MELAS cybrids, Rieske KO mouse fibroblasts, CellTiter-Glo (AID 1508586;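 active = mean z-score across replicates of 1.96 or higher in either the MELAS or the Rieske mutant cell line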;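 note: z relative to plate mean and SD of compound and empty wells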). Background: In ATP-based viability assays light output follows the ATP content of the culture.
Setting [11] is: stronger effect = lower value, cell number ratio, induced over uninduced.
[12] abbreviates: measured here: relative caspase fold change +Dox/-Dox.
Setting [13] is: measured here: total cells with miR-34 induction, stronger effect = lower value.
[14] abbreviates: measured here: total cells without miR-34 induction.
Setting [15] is: MELAS cybrid survival, CellTiter-Glo 48 h, stronger effect = higher value.
Setting [16] is: Rieske KO mouse fibroblast survival, CellTiter-Glo 72 h.

Where “and” joins values, the source holds several entries; their conditions need not be identical. Equal entries are not always repeated. Calls of active or inactive are those of the source. Unless noted, the rule behind the calls is not given here.

By inhibition is commonly meant the change of the read-out against control, counted positive when it falls. As usually defined, the viability is a read-out of living cells in per cent, often relative to untreated cells.

As to `CCCCCCCCCCCCC/C=C/[C@@H](O)[C@@H](N)CO`, the survival in assay [1] is 98.4 (inactive) and 83.2 (inactive). In addition, the fold change is 0.985 (inactive) and 0.945 (inactive) in assay [2] (setting [11]); 1.13 and 1.49 in assay [2] (setting [12]). The cell count is 6200 and 6060 in [2] (setting [13]); 6290 and 6410 in assay [2] (setting [14]). In addition, the fold fluorescence in [3] was 8.01 (inactive).

Regarding `CCCCC/C=C\C/C=C\C/C=C\C/C=C\CCCC(=O)SCC(O)CO` (stereo not drawn), the fold change in assay [2] (setting [11]) is 0.986 (inactive); in assay [2] (setting [12]) it was 0.486. In addition, the cell count came out at 5460 in [2] (setting [13]) and 5540 in [2] (setting [14]).

For `CC#CCC(C)C(=O)/C=C/[C@@H]1[C@H]2C/C(=C/CCCC(=O)O)C[C@H]2C[C@H]1O` (stereo partly drawn), the fold change was 0.968 (inactive) in [2] (setting [11]) and 3.57 in [2] (setting [12]). Further, the cell count in assay [2] (setting [13]) amounted to 5500; in assay [2] (setting [14]), 5680.

In the case of `CCCCCCCCCCC/C=C\C(C)(C)/C=C\CCCC(=O)O`, in assay [4], the period change is -0.11 h (inactive). Further, the survival in [1] was 88.8 (inactive). In assay [5], the inhibition was 0% (inactive). The fluorescence ratio (interference) in assay [6] is 0.9 (inactive). Also, the fold change was 0.986 (inactive) and 1.01 (inactive) in [2] (setting [11]); 1.15 and 1.25 in assay [2] (setting [12]). Moreover, the cell count in [2] (setting [13]) is 9810 and 5810; in assay [2] (setting [14]) it was 9950 and 5750. In addition, the fold fluorescence in [3] is 5.21 (inactive). Further, in assay [7], the call was inactive. Moreover, the z-score in [8] is 0.145 (inactive).

`Nc1ccc2c3c(cccc13)C(=O)NC2=O`: the period change in [4] was 0.025 h (inactive). Moreover, the inhibition in [5] is -1% (inactive). In [6], the fluorescence ratio (interference) was 1 (inactive). The fold change is 0.949 (inactive) and 1.13 (inactive) in assay [2] (setting [11]); 1.39 and 0.672 in assay [2] (setting [12]). Moreover, the cell count in assay [2] (setting [13]) was 8220 and 6020; in [2] (setting [14]), 8660 and 5330. Further, the fold fluorescence in assay [3] is 4.37 [at 235.6 µM] (inactive). Further, the outcome in assay [7] was inactive. In assay [8], the z-score was 0.605 (inactive).

As for `CCCCCCCCCCCCCCCC(=O)OC[C@H](COP(=O)([O-])OCC[N+](C)(C)C)OC(=O)CCCC(=O)/C=C/C(=O)O`, the fold change was 1 (inactive) in [2] (setting [11]) and 0.771 in assay [2] (setting [12]). Also, the cell count in assay [2] (setting [13]) and in assay [2] (setting [14]) was 5760 each time.

`CC/C=C\C/C=C\C/C=C\CCCCCCCCCC(=O)O`: in [1], the survival is 95.1 (inactive). Moreover, the fold change in assay [2] (setting [11]) is 1.09 (inactive) and 1.03 (inactive); in assay [2] (setting [12]) it was 1.26 and 1.06. Also, the cell count in [2] (setting [13]) is 5750 and 5880; in assay [2] (setting [14]), 5250 and 5730. The fold fluorescence in assay [3] was 4.88 (inactive).

Turning to `NC(=Nc1ccccc1)NC(=O)c1nc(Cl)c(N)nc1N`, the period change in [4] was -0.435 h (inactive). In addition, the parasite load remaining in assay [9] was 58.8% (inactive). For the same compound, the viability in assay [9] is 98%. For the same compound, the inhibition in [5] was -2% (inactive). In addition, in [6], the fluorescence ratio (interference) is 1 (inactive). Moreover, the fold change in [2] (setting [11]) was 1.04 (inactive) and 0.937 (inactive) and 0.841 (inactive); in [2] (setting [12]), 1.01 and 1.25 and 1.03. For the same compound, the cell count in assay [2] (setting [13]) was 5840 and 3000 and 8780; in assay [2] (setting [14]), 5620 and 3200 and 10400. For the same compound, the fold fluorescence in assay [3] was 5.89 [at 163.5 µM] (inactive). In assay [7], the call was inactive. The z-score in assay [10] (setting [15]) is 1.28 (inactive); in assay [10] (setting [16]) it was 0.859; in assay [8], -0.925 (inactive) and 0.595 (inactive).

On to `CCCCC/C=C\C/C=C\C/C=C\C/C=C\CCCC(=O)OC(CO)CO`, for which the survival in [1] was 72.6 (inactive). Further, the fold change in assay [2] (setting [11]) was 0.947 (inactive) and 1.01 (inactive); in assay [2] (setting [12]) it was 1.17 and 0.841. The cell count in assay [2] (setting [13]) was 6380 and 5230; in assay [2] (setting [14]) it was 6740 and 5180. The fold fluorescence in [3] was 5.06 (inactive).

As to `COC1=C2C[C@@H](C)C[C@H](OC)[C@H](O)[C@@H](C)/C=C(\C)[C@H](OC(N)=O)[C@@H](OC)/C=C\C=C(/C)C(=O)NC(=CC1=O)C2=O`, the fold change in assay [2] (setting [11]) was 0.898 (inactive); in assay [2] (setting [12]), 1.11. The cell count in [2] (setting [13]) is 1320; in [2] (setting [14]), 1470.

For `CCCCCCCCCCCCCCOc1ccc(C(=O)O)o1`, the fold change in assay [2] (setting [11]) was 0.937 (inactive); in assay [2] (setting [12]), 1. Moreover, the cell count in assay [2] (setting [13]) is 5650; in assay [2] (setting [14]), 6030.

Consider `CCCCC/C=C\C/C=C\CC/C=C\CCCC(=O)OC`, for which the fold change in assay [2] (setting [11]) was 0.951 (inactive); in assay [2] (setting [12]), 0.414. Further, the cell count in assay [2] (setting [13]) was 6030; in [2] (setting [14]), 6340.

On to `COC(=O)C1=C(C)NC(C)=C(C(=O)OC2CCCN(Cc3ccccc3)C2)C1c1cccc([N+](=O)[O-])c1` (stereo not drawn), for which the fold change was 1.82 (inactive) and 1.04 (inactive) in [2] (setting [11]); 0.615 and 0.533 in [2] (setting [12]). For the same compound, the cell count is 3920 and 6890 in assay [2] (setting [13]); 2160 and 6660 in assay [2] (setting [14]). Moreover, the result in assay [7] was inactive. For the same compound, the z-score is -0.438 (inactive) in assay [10] (setting [15]), -0.0848 in assay [10] (setting [16]) and -1.88 (inactive) in assay [8].

Turning to `CCCCCCCCC#CCC#CCC#CCCCC(=O)O`, the survival in assay [1] was 97.9 (inactive). The fold change in [2] (setting [11]) was 0.872 (inactive) and 1.12 (inactive); in assay [2] (setting [12]), 1.12 and 0.534. The cell count in [2] (setting [13]) was 5490 and 6070; in assay [2] (setting [14]), 6300 and 5430. Also, the fold fluorescence in assay [3] is 6.11 (inactive).

Turning to `COc1ccc(C(=O)NCc2cccnc2)cc1C(=O)NCc1cccnc1`, the period change in assay [4] is -0.05 h (inactive). In addition, in assay [1], the survival was 25.1 (inactive). Also, the parasite load remaining in [9] is 27.2% (inactive) and 91.5% (inactive) and 35% (inactive). Also, the viability in [9] was 71% and 87.7% and 69.5%. Moreover, the inhibition in assay [5] is -2% (inactive). Also, in [6], the fluorescence ratio (interference) was 1 (inactive). The fold change in [2] (setting [11]) was 0.938 (inactive) and 0.931 (inactive) and 0.857 (inactive); in assay [2] (setting [12]), 1.32 and 2 and 1.31. Moreover, the cell count in assay [2] (setting [13]) was 10400 and 9270; in [2] (setting [14]), 11100 and 9960 and 10800. Further, the call in assay [7] was inactive. Also, the z-score in assay [10] (setting [15]) was 0.681 (inactive) and 0.373 (inactive); in assay [10] (setting [16]), 0.414 and 0.0826; in [8], 0.09 (inactive) and 0.34 (inactive).

As for `CCCCC[C@H](O)/C=C/[C@H]1C(=O)C[C@H](O)[C@@H]1C/C=C\CCCC(=O)O`, the survival in assay [1] is 96.1 (inactive). Also, the fold change in [2] (setting [11]) is 0.966 (inactive) and 0.979 (inactive); in [2] (setting [12]), 1.13 and 1.66. The cell count in assay [2] (setting [13]) is 6220 and 5740; in assay [2] (setting [14]), 6440 and 5870. For the same compound, the fold fluorescence in assay [3] was 3.99 (inactive).

In the case of `CC/C=C\C/C=C\C/C=C\CCCCCCCC(=O)O`, the survival in [1] was 92.8 (inactive). Besides, the fold change in assay [2] (setting [11]) was 0.97 (inactive) and 0.988 (inactive); in assay [2] (setting [12]), 1.3 and 0.691. Also, the cell count in assay [2] (setting [13]) is 6070 and 5710; in assay [2] (setting [14]) it was 6250 and 5780. In addition, in assay [3], the fold fluorescence is 4.4 (inactive).

On to `CC(=O)N[C@@H](CSC/C=C(\C)CC/C=C(\C)CCC=C(C)C)C(=O)O`, for which, in [1], the survival was 97.2 (inactive). The fold change was 0.899 (inactive) and 1.06 (inactive) in assay [2] (setting [11]); 1.4 and 1.04 in assay [2] (setting [12]). For the same compound, the cell count in assay [2] (setting [13]) was 5730 and 5900; in assay [2] (setting [14]), 6380 and 5570. Besides, the fold fluorescence in assay [3] is 5 [at 136 µM] (inactive).

(Values after PubChem BioAssay.)
